# Test results from PubChem BioAssay AID652067 (The Scripps Research Institute Molecular Screening Center, 2013).
# Screen size: about 370,000 compounds; about 5,400 (1.5%) were called active.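 The calls were made as follows: active = activation above the mean of all tested compounds plus 3 SD (cut at about 5.5% in these data); inactive = the rest.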 The entries come from a sample that favours actives as a whole.
# System: DAF-12 nuclear receptor (Haemonchus contortus)
# Assay: hcDAF-12 driven luciferase reporter activation – cell-based, luminescence, HEK293, lit1-tk-luc reporter, primary screen (AID 652067);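 also: 100% = response to 3 µM Δ7-dafachronic acid high control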
# Details: HEK293 hcDAF-12 lit1-tk-luc reporter, at 6.8 µM, hits give high values, 0% DMSO, 100% Δ7-dafachronic acid
row,Compound,activation
1,CC(OC(=O)c1cc2ccccc2[nH]1)C(=O)N(C)c1ccccc1 (configuration not stated),2.38% (inactive)
2,COc1cccc(-c2cc3nc(NCCOc4ccccc4Cl)n(C)c(=O)c3s2)c1,-0.41% (inactive)
3,CC(C)(C)NC(=O)C(c1cccnc1)N(C(=O)c1cnco1)c1ccc(C(C)(C)C)cc1 (configuration not stated),-2.31% (inactive)
4,CCOC(=O)c1ccccc1C(=O)N1CCOCCOCCOCC1,6.11% (active)
5,CCOC(=O)N1CCN(C(=O)C[C@H]2C[C@@]3(C(=O)OC)C(=C[C@H](C(C)(C)C)O[C@@H]3C)N(Cc3ccc(Cl)cc3Cl)C2=O)CC1,-1.96% (inactive)
6,CCCCn1c(N)c(N(CCOC)C(=O)c2cccc(S(=O)(=O)N3CCCCC3)c2)c(=O)[nH]c1=O,-0.97% (inactive)
7,CCOc1ccc(Oc2c(Cl)cnn(-c3ccc(C)cc3)c2=O)cc1,-0.82% (inactive)
8,CCc1c(-c2ccccc2OC)ncn1CCc1ccccc1OC,-2.85% (inactive)
9,CC(C)c1ccc(Nc2ncccc2C#N)cc1,5.74% (active)
10,COc1ccc(C(=O)NCCSc2ccccc2C)cc1,5.88% (active)
11,Cc1ccc(/C=N/NC(=O)c2sccc2OCc2ccc(F)cc2)cc1,0.06% (inactive)
12,Cc1ccnc(NC(=O)CCCOc2ccccc2)c1,2.54% (inactive)
13,O=C(Cn1cnc([N+](=O)[O-])n1)NCCc1ccccc1,1.32% (inactive)
14,CC(=O)OCCN1CCCC12CCC(c1ccccc1)CC2 (configuration not stated),-0.23% (inactive)
15,Cc1ccccc1NC(=O)Cn1nnc(-c2ccccc2F)n1,1.07% (inactive)
16,COc1cccc(OC)c1C(=O)N1CCN(Cc2cccnc2)CC1,-1.19% (inactive)
17,C=CCn1c(=NC(=O)c2ccc(S(=O)(=O)N3CCCC3)cc2)sc2cc(NC(C)=O)ccc21,-1.46% (inactive)
18,O=C(/C=C/c1cccs1)NCc1cccnc1,-0.87% (inactive)
19,Cc1cccc(N2Cc3ccccc3C2=NC(=O)c2ccc(Cl)nc2)c1,5.83% (active)

row,Compound,activation
1,Cc1sc2nc(SCC(=O)c3ccc(O)c(O)c3)n(Cc3ccco3)c(=O)c2c1C,-0.45% (inactive)
2,Nc1nonc1-n1nnc(C(=O)N/N=C/c2ccc(Cl)cc2)c1-c1ccc2c(c1)OCO2,0.66% (inactive)
3,CCCCn1c(N)c(N(CC(C)C)C(=O)c2cccc(S(=O)(=O)N3CCN(C(C)=O)CC3)c2)c(=O)[nH]c1=O,-1.13% (inactive)
4,COc1cc(CN2CC(C)CC(C)C2)cc([N+](=O)[O-])c1O (configuration not stated),-3.15% (inactive)
5,Cc1ccccc1NC(=O)CCOc1ccccc1,0.95% (inactive)
6,C=CCN1[C@H](CC(C)C)COc2cccc(N3CCCC3)c2S1(=O)=O,1.33% (inactive)
7,COC(=O)c1cc(S(=O)(=O)N2CCN(C(=O)C3CCCO3)CC2)cn1C (configuration not stated),2.12% (inactive)
8,Cc1ccc(C)c(NC(=O)COC(=O)Cn2c(C)csc2=O)c1,-0.15% (inactive)
9,COCn1c(C(O)c2ccccc2)cc2ccccc21 (configuration not stated),6.22% (active)
10,Cc1ccc(Cn2cc(CN3[C@@H](CC(C)C)COc4ccc(Cl)cc4S3(=O)=O)nn2)cc1,-0.25% (inactive)
11,CCCCCCCCN1C(=O)[C@@H](CC(=O)NCCCC)C[C@@]2(C(=O)OC)C1=C[C@H](C(C)(C)C)O[C@@H]2C,2.12% (inactive)
12,C#CCN([C@H](C(=O)OC)C(C)CC)S(=O)(=O)c1ccccc1Br (some centres not stated),-3.57% (inactive)
13,O=C(CN1CCCc2ccccc21)NCc1ccc(F)cc1,-1.35% (inactive)
14,COc1ccc(CNC(=O)c2ccc3oc(C(C)C)nc3c2)cc1,6.74% (active)
15,O=C(Nc1ccccc1)N1CCN(Cc2nc3ccccc3c(=O)[nH]2)CC1,0.3% (inactive)
16,c1ccc(-n2ncc3c(N4CCCC4)ncnc32)cc1,6.43% (active)
17,Cc1ccc2cccc(OCCCOc3ccccc3CO)c2n1,-0.62% (inactive)
18,C/C(=N/NC(=O)c1ccc(Br)o1)c1ccc(C)o1,8.8% (active)
19,CCOC(=O)c1c(NC(=O)C2(C)Cc3ccccc3C(=O)O2)sc2c1CCCC2 (configuration not stated),-3.38% (inactive)

row,Compound,activation
1,Cc1cccc(NC(=O)c2cc3c(C)nn(-c4ccccc4)c3s2)c1,-3.69% (inactive)
2,Cc1ccc(NC(=O)N2CCC(C(=O)NCc3ccc(F)cc3)CC2)cc1,-0.76% (inactive)
3,Cc1cc(=O)[nH]c(SCC(=O)Nc2ccc(Cl)cc2C)n1,-1.08% (inactive)
4,CC(C)CNc1cccc2c1S(=O)(=O)N(Cc1cn(Cc3ccc(Cl)cc3)nn1)Cc1ccccc1O2,-0.84% (inactive)
5,COC(C(=O)Nc1ccc(S(=O)(=O)Nc2ccc(C)c(C)c2)cc1)c1ccccc1 (configuration not stated),0.37% (inactive)
6,CCCS(=O)(=O)Nc1c(C(=O)O)[nH]c2ccccc12,3.5% (inactive)
7,O=C(COC(=O)c1ccco1)Nc1ccc(Cl)cn1,0.13% (inactive)
8,COc1cccc(-c2cc(CNC(=O)[C@@H](Cc3ccccc3)NC(=O)[C@H]3O[C@@H](n4cnc(C(N)=O)n4)[C@H](O)[C@@H]3O)no2)c1,-1.75% (inactive)
9,COc1ccc(C2CC(c3cccs3)=Nc3ccccc3S2)cc1OC (configuration not stated),7.77% (active)
10,NC(=O)c1ccccc1N=Cc1ccc2ccccc2c1,10.7% (active)
11,O=C(NCc1ccc(Cl)cc1)C1CCCN(c2nc3ccccc3o2)C1 (configuration not stated),-2.71% (inactive)
12,O=C(CCn1ccc([N+](=O)[O-])n1)Nc1nccs1,-1.81% (inactive)
13,Nc1ncnc2c1ncn2[C@@H]1O[C@H](C(=O)N[C@@H](CCc2ccccc2)C(=O)N2CCCN(Cc3cccs3)CC2)[C@@H](O)[C@H]1O,-0.84% (inactive)
14,CC(C)CC(=O)N/C(N)=N/c1nc2ccccc2s1,8.5% (active)
15,C#CCCN([C@H](C(=O)OC)C(C)C)S(=O)(=O)c1ccc(F)cc1Br,-1.11% (inactive)
16,NC(=S)N/N=C/c1coc2cc(Cl)ccc2c1=O,5.81% (active)
17,Cc1cccc(NS(=O)(=O)c2cccc(C(=O)NNC(=O)c3ccccc3O)c2)c1,-2.63% (inactive)
18,Cn1c(NCc2cccnc2)nc2cc(-c3ccc(F)cc3)sc2c1=O,-0.57% (inactive)
19,CCCCNC(=O)C[C@H]1C[C@@]2(C(=O)OC)C(=C[C@H](COCc3ccccc3)O[C@@H]2C)N(Cc2ccc(Cl)cc2Cl)C1=O,-3.26% (inactive)
